Assay results taken from PubChem BioAssay (NCATS).
“And” between values parts separate entries of the source, which are not always exact repeats. Equal entries are not always repeated. Records with an inconclusive call do not appear. The source made the active and inactive calls. Calls follow the shape of the dose curve; as a rule, active = well fitted curve in the direction sought with a large enough effect; inconclusive = small, poorly fitted or top-dose-only effect, or another doubt; inactive = no such curve, though single readings can be large; an effect the other way counts as inactive or inconclusive.

What was measured:
[1] = qHTS of pediatric cancer cell lines to identify multiple opportunities for drug repurposing: Primary screen for SK-N-SH cells (AID 1347098); also: nearly all actives have a fitted effect of over 65% in size; also: potency is read from the fitted curve at half-maximal effect
Procedure, shortened: (§1)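 Cells (500-1,000/well) rested 5 h, then received compounds for 48 h; metabolically active cells were measured by CellTiter-Glo luminescence. Final concentrations spanned up to 46 µM (MIPE, 11-point) or 0.59 nM-46 µM (NPC, 8-point) in primary screens, 11-point in follow-ups.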

[2] = qHTS of pediatric cancer cell lines to identify multiple opportunities for drug repurposing: Primary screen for NB1643 cells (AID 1347099); also: nearly all actives have a fitted effect of over 50% in size; also: potency is read from the fitted curve at half-maximal effect
Procedure, shortened: (§2)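 Primary screen of approved and investigational compounds on cells in growth media at 37 degrees C, 5% CO2. MIPE set at 11-point and NPC set at 8-point dilutions; viability scored by ATP-based luminescence at 48 hours.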

[3] = qHTS of pediatric cancer cell lines to identify multiple opportunities for drug repurposing: Primary screen for LAN-5 cells (AID 1347100); also: potency is read from the fitted curve at half-maximal effect
Procedure, shortened: (§3)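 Viability after 48 h compound treatment at 37C, 500-1,000 cells/well, read as ATP luminescence with CellTiter-Glo. Primary screens used 11-point (MIPE, 0.78 nM-46 µM) or 8-point (NPC, 0.59 nM-46 µM) final concentrations; follow-up screens used 11-point dilutions.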

[4] = qHTS of pediatric cancer cell lines to identify multiple opportunities for drug repurposing: Primary screen for BT-12 cells (AID 1347101); also: nearly all actives have a fitted effect of over 25% in size; also: potency is read from the fitted curve at half-maximal effect
Procedure, shortened: as §1

[5] = qHTS of pediatric cancer cell lines to identify multiple opportunities for drug repurposing: Primary screen for Rh18 cells (AID 1347102); also: nearly all actives have a fitted effect of over 65% in size; also: potency is read from the fitted curve at half-maximal effect
Procedure, shortened: as §3

[6] = qHTS of pediatric cancer cell lines to identify multiple opportunities for drug repurposing: Primary screen for OHS-50 cells (AID 1347103); also: nearly all actives have a fitted effect of over 40% in size; also: potency is read from the fitted curve at half-maximal effect
Procedure, shortened: as §1

[7] = qHTS of pediatric cancer cell lines to identify multiple opportunities for drug repurposing: Primary screen for RD cells (AID 1347104); also: nearly all actives have a fitted effect of over 55% in size; also: potency is read from the fitted curve at half-maximal effect
Procedure, shortened: as §2

[8] = qHTS of pediatric cancer cell lines to identify multiple opportunities for drug repurposing: Primary screen for MG 63 (6-TG R) cells (AID 1347105); also: nearly all actives have a fitted effect of over 50% in size
Procedure, shortened: as §2

[9] = qHTS of pediatric cancer cell lines to identify multiple opportunities for drug repurposing: Primary screen for control Hh wild type fibroblast cells (AID 1347106);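 also: series mostly up to about 46 µM; a drop in luminescence marks cytotoxicity and a rise apparent proliferation; nearly all actives have a fitted effect of over 55% in size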
Procedure, shortened: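 Cells (500-1,000/well) in growth media were settled 5 h at 37 degrees C, then given compounds for 48 h. Viability was read as CellTiter-Glo luminescence. Primary runs used MIPE at 11 points (0.78 nM-46 µM) and NPC at 8 points (0.59 nM-46 µM); follow-ups used 11 points.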

[10] = qHTS of pediatric cancer cell lines to identify multiple opportunities for drug repurposing: Primary screen for Rh30 cells (AID 1347107); also: series mostly up to about 46 µM; nearly all actives have a fitted effect of over 75% in size
Procedure, shortened: as §3

Measured: Potency

CCOP(=S)(OCC)O/N=C(\C#N)c1ccccc1
inactive: [1] | [2] | [3] | [4] | [5] | [6] | [7] | [8] | [9] | [10]

C=CCN1CC[C@]23CCCC[C@H]2[C@H]1Cc1ccc(O)cc13
inactive: [1] | [2] | [3] | [4] | [5] | [6] | [7] | [8] | [9] | [10]

O=C(O)Cc1ccccc1
inactive: [1] | [2] | [3] | [4] | [5] | [6] | [7] | [8] | [9] | [10]

CCOC(=O)c1cncn1C(C)c1ccccc1 (stereo not drawn)
inactive: [1] | [2] | [3] | [4] | [5] | [6] | [7] | [8] | [9] | [10]

CCOC(=O)NC(O)C(Cl)(Cl)Cl (stereo not drawn)
inactive: [1] | [2] | [3] | [4] | [5] | [6] | [7] | [8] | [9] | [10]

NC(=O)OCCCc1ccccc1
inactive: [1] | [2] | [3] | [4] | [5] | [6] | [7] | [9] | [10]

CCCCCCCCC(=O)NCc1ccc(O)c(OC)c1
active: [1] 0.0014 µM | [2] 0.001 µM | [3] 0.001 µM | [6] 0.001 µM
inactive: [4] | [5] | [7] | [9] | [10]

C[C@]12CC[C@H]3[C@@H](CC=C4C[C@@H](O)CC[C@@]43C)[C@@H]1CC[C@@H]2O
inactive: [1] | [2] | [3] | [4] | [5] | [6] | [7] | [8] | [9]

CC(C)C(Br)C(=O)NC(N)=O (stereo not drawn)
inactive: [1] | [2] | [3] | [4] | [5] | [6] | [7] | [8] | [9] | [10]

CN(C)CCc1c[nH]c2ccc(O)cc12
inactive: [1] | [2] | [3] | [4] | [5] | [6] | [9]

CN1C[C@@H](NS(=O)(=O)N(C)C)C[C@@H]2c3cccc4c3c(cn4C)C[C@H]21
inactive: [1] | [2] | [3] | [4] | [5] | [7] | [8] | [9] | [10]

CCN(Cc1ccc(Cl)nc1)/C(=C/[N+](=O)[O-])NC
inactive: [1] | [2] | [3] | [4] | [5] | [6] | [7] | [8] | [9]

CC(Cc1ccccc1)NCCCCl (stereo not drawn)
inactive: [1] | [2] | [3] | [4] | [5] | [6] | [7] | [8] | [9] | [10]

ClC1=C(Cl)C2(Cl)C(CBr)CC1(Cl)C2(Cl)Cl (stereo not drawn)
inactive: [1] | [2] | [3] | [4] | [5] | [6] | [7] | [9] | [10]

Nc1ccccc1C(=O)OCC(O)CO (stereo not drawn)
inactive: [1] | [2] | [3] | [4] | [5] | [6] | [7] | [9] | [10]

C[N+]1(CCC(C(N)=O)(c2ccccc2)c2ccccc2)CCCCC1
inactive: [1] | [2] | [3] | [4] | [5] | [6] | [7] | [8] | [9] | [10]

CC[n+]1c(-c2ccccc2)c2cc(N)ccc2c2ccc(N)cc21
active: [1] 7.7 µM | [2] 11.9 µM | [3] 0.944 µM | [4] 3.09 µM | [5] 11.9 µM | [6] 1.55 µM | [7] 13.3 µM

CC(CC(C(N)=O)(c1ccccc1)c1ccccc1)N(C)C (stereo not drawn)
inactive: [1] | [2] | [3] | [4] | [5] | [7] | [8] | [9]

O=C(O)CCCCCCNC1c2ccccc2CCc2ccccc21
inactive: [1] | [2] | [3] | [4] | [5] | [6] | [7] | [8] | [9] | [10]

Cc1nnc2n1-c1sc(CCC(=O)N3CCOCC3)cc1C(c1ccccc1Cl)=NC2
inactive: [1] | [2] | [3] | [4] | [5] | [6] | [7] | [8] | [9] | [10]

CCC1(CC)C(=O)NC(=O)NC1=O
inactive: [1] | [2] | [3] | [4] | [5] | [6] | [7] | [8] | [9] | [10]

COP(=O)(OC)C(O)C(Cl)(Cl)Cl (stereo not drawn)
inactive: [1] | [2] | [3] | [4] | [5] | [6] | [7] | [8] | [9] | [10]

COP(=S)(OC)Oc1ccc(S(N)(=O)=O)cc1
inactive: [1] | [2] | [3] | [4] | [5] | [6] | [7] | [8] | [9] | [10]

COc1ccc(OC)c(CC(C)N)c1 (stereo not drawn)
inactive: [1] | [2] | [3] | [4] | [5] | [6] | [7] | [8] | [9]

CNC(C)Cc1ccccc1OC (stereo not drawn)
inactive: [1] | [2] | [3] | [4] | [5] | [6] | [7] | [9] | [10]

CCOC(=O)C1(c2ccccc2)CCN(CCc2ccc(N)cc2)CC1
inactive: [1] | [2] | [3] | [4] | [5] | [6] | [7] | [8] | [9] | [10]

C1CN2CCC1CC2
inactive: [1] | [2] | [3] | [4] | [5] | [6] | [7] | [8] | [9] | [10]

CCCOC(=O)Cc1ccc(OCC(=O)N(CC)CC)c(OC)c1
inactive: [1] | [2] | [3] | [4] | [5] | [6] | [7] | [8] | [9] | [10]

COP(=O)(OC)OC=C(Cl)Cl
inactive: [1] | [2] | [3] | [4] | [5] | [6] | [7] | [9]

CCS(=O)(=O)C(C)(C)S(=O)(=O)CC
inactive: [1] | [2] | [3] | [4] | [5] | [6] | [7] | [9] | [10]

CCC1(c2cccc(O)c2)CCCCN(C)C1 (stereo not drawn)
inactive: [1] | [2] | [3] | [4] | [5] | [6] | [7] | [8] | [9]

C[C@@H]1CN(C2CCC(C#N)(c3ccc(F)cc3)CC2)CC[C@]1(C(=O)O)c1ccccc1 (stereo partly drawn)
inactive: [1] | [2] | [3] | [4] | [5] | [6] | [7] | [9]

CN(C)C(=O)Oc1cc(OC(=O)N(C)C)cc(C(O)CNC(C)(C)C)c1 (stereo not drawn)
inactive: [1] | [2] | [3] | [4] | [5] | [6] | [7] | [9]

O=c1n(Cl)c(=O)n(Cl)c(=O)n1Cl
inactive: [1] | [2] | [3] | [4] | [5] | [6] | [7] | [9] | [10]

O=C(CCCCl)c1ccc(F)cc1
inactive: [1] | [2] | [3] | [4] | [5] | [6] | [7] | [8] | [9] | [10]

CCNc1nc(Cl)nc(NCC)n1
inactive: [1] | [2] | [3] | [4] | [5] | [6] | [7] | [8] | [9] | [10]

C[C@]12CC[C@H]3[C@@H](CCC4=CC(=O)CC[C@@]43C)[C@@H]1CC[C@@H]2C(=O)O
inactive: [1] | [2] | [3] | [4] | [5] | [6] | [7] | [8] | [9] | [10]

COc1ccc2c(C(=O)c3ccc(Cl)cc3)c(C)n(CC(=O)O)c2c1
inactive: [1] | [2] | [3] | [4] | [5] | [6] | [7] | [9]

Sc1ccccc1Cl
inactive: [1] | [2] | [3] | [4] | [5] | [6] | [7] | [8] | [9]

COc1ccc2c3c1O[C@H]1[C@@H](O)C=C[C@H]4[C@@H](C2)N(C)CC[C@@]341
active: [1] 17.4 µM | [2] 23.8 µM | [3] 33.7 µM | [6] 44 µM | [7] 47.6 µM
inactive: [9]

CN1C(=O)[C@@H](NC(=O)c2cc3ccccc3[nH]2)N=C(c2ccccc2)c2ccccc21
inactive: [1] | [2] | [4] | [5] | [6] | [8] | [9] | [10]

CC(Cc1ccccc1)NCc1ccccc1Cl (stereo not drawn)
inactive: [1] | [2] | [3] | [4] | [5] | [7] | [9] | [10]

C=CCOC(Cn1ccnc1)c1ccc(Cl)cc1Cl (stereo not drawn)
inactive: [1] | [2] | [3] | [5] | [7] | [8] | [9]

C[C@@H]1C[C@@H]([C@H](O)CC2CC(=O)NC(=O)C2)C(=O)[C@@H](C)C1
inactive: [9]
active: [1] 4.86 µM and 8.57 µM | [2] 0.296 µM | [4] 777 nM and 611 nM | [6] 276 nM and 137 nM | [7] 473 nM and 235 nM

CCc1ccc(C2CCNCC2)cc1
inactive: [1] | [2] | [3] | [4] | [5] | [7] | [8] | [9] | [10]

COc1cc(C[C@@H](C)N)c(OC)cc1C
inactive: [1] | [2] | [3] | [5] | [7] | [8] | [9] | [10]
